Shown are actives, neighbours in structure and some others; about 4.8% of the full set was active somewhere.
DAX1 inh-1 – DAX1 (NR0B1) inhibitors on StAR promoter, primary screen, cell-based, luminescence, SF-1 (NR5A1), full-length DAX-1; HEK293T StAR-luciferase reporter, SF-1/DAX-1 repression relief; 1.1% of 370,000 active; AID 652010, 2013; inhibition, % at 6.8 µM;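 active = inhibition above the mean over all tested compounds plus 3 SD, cut at about 3.6% in these data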;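 also: 0% = DAX-1 cells with DMSO and 100% = cells lacking DAX-1 with DMSO; higher inhibition means more luminescence from relief of DAX-1 repression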
DAX1 inh-2 – DAX1 (NR0B1) inhibitors, primary screen, cell-based, HEK293, Gal4-DAX1, luciferase luminescence; inhibition, % at 6.75 µM; 0.99% of 340,000 active; HEK293 Gal4-DAX1 luciferase reporter; AID 504766, 2011;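 active = inhibition above the mean over all tested compounds plus 3 SD, cut at about 4.2% in these data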;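 also: 0% = DAX1-transfected cells with DMSO and 100% = empty-vector control cells with DMSO; inhibition shows as a rise in luminescence from relieved DAX1 repression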
Target sequence (P51843 207-470 limits assumed): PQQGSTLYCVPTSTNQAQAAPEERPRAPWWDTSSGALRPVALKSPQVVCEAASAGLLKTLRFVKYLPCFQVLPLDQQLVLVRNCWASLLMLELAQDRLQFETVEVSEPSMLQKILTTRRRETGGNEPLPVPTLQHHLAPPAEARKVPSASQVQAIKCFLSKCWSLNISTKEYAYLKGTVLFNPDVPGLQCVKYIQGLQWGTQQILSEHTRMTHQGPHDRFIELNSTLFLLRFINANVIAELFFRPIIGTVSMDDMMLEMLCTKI
hgDAF12 agonist – H. glycines DAF-12 receptor agonists, primary screen, cell-based, luminescence, HEK293, GAL4 fusion, UAS-luciferase | Nuclear hormone receptor DAF-12 (Heterodera glycines), GAL4 fusion | HEK293 GAL4-hgDAF12 UAS-luciferase reporter, agonist luminescence; normalized to butyrate control | activation, % at 6.8 µM | 1.8% of 370,000 active | AID 687014, 2013;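 active = activation above a cutoff set at the mean of all screened compounds plus 3 SD, cut at about 10% in these data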;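 also: 0% = DMSO wells and 100% = sodium butyrate wells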
hcDAF12 agonist – H. contortus DAF-12 nuclear receptor activators, primary screen, cell-based, luminescence, HEK293, lit1-tk-luc reporter; HEK293 hcDAF-12 lit1-tk-luc reporter; 0% DMSO, 100% Δ7-dafachronic acid; activation, % at 6.8 µM; 1.4% of 370,000 active; AID 652067, 2013;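 active = activation above the mean of all tested compounds plus 3 SD, cut at about 5.5% in these data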;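 also: 100% = response to 3 µM Δ7-dafachronic acid high control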
SMARCA2 activ – SMARCA2 (BRM) function activators, primary screen, cell-based, luminescence, high throughput; AID 652017, 2013; activation, % at 9.1 µM; 1% of 370,000 active; MG213 cells, MMTV-luciferase reporter, dexamethasone, overnight; in the data active = activation above about 7.8%;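 also: 0% = vehicle wells and 100% = reference activator wells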
ssDAF-12 act – S. stercoralis DAF-12 nuclear receptor activators, primary screen, cell-based, luminescence, HEK293, GRIP1 co-expression, lit1-tk-luc; HEK293 ssDAF-12/GRIP1 lit1-tk-luc reporter; % of 3 µM dafachronic acid response; 1% of 370,000 active; activation, % at 6.8 µM; AID 652126, 2013;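 active = activation above the mean over all tested compounds plus 3 SD, cut at about 0.9% in these data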;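 also: 0% = DMSO-only wells and 100% = 3 µM delta7-dafachronic acid wells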
SMARCA2 act conf – SMARCA2 (BRM) function activators, confirmation, cell-based, luminescence, triplicate; shares compounds with SMARCA2 activ; MG213 cells, MMTV-luciferase with dexamethasone, overnight; MG213 cells expressing E1A, Rb sequestered; DMSO wells 0%, reference activator 100%; activation, % at 9.1 µM; 30% of 3,500 active; AID 652260, 2013;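 active = activation above its plate's cutoff, the mean activation of tested wells plus 3 SD, cut at about 7.9% in these data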
GAL4-VP16 Luc – GAL4-VP16 luciferase reporter activation, counter-screen for SMARCA2 (BRM) activator project, cell-based, pG5luc, luminescence, high throughput | shares compounds with SMARCA2 activ | HEK293 GAL4-VP16 pG5luc reporter; scaled: DMSO wells 0%, SAHA wells 100% | activation, % at 9.1 µM | 41% of 3,500 active | AID 686939, 2013;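 active = activation above the solvent-only control well mean plus 3 SD, averaged across control plates, cut at about 5.2% in these data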
LXR ag – LXR agonists, Gal4 luciferase reporter, confirmation, counter-screen for hcDAF-12 agonist project, cell-based, luminescence, HEK293, H. contortus campaign; shares compounds with hcDAF12 agonist; HEK293 Gal4-LXR tk-luc reporter, 24 h; normalized: DMSO 0%, positive control 100%; activation, % at 6.8 µM; 3,400 tested, under 10 active; AID 743027, 2013;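 active = mean percent activation of the reporter above a cutoff set as the average over tested compounds plus their standard deviation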
Target sequence (P55055 whole entry, looked up, the tested form may be a part): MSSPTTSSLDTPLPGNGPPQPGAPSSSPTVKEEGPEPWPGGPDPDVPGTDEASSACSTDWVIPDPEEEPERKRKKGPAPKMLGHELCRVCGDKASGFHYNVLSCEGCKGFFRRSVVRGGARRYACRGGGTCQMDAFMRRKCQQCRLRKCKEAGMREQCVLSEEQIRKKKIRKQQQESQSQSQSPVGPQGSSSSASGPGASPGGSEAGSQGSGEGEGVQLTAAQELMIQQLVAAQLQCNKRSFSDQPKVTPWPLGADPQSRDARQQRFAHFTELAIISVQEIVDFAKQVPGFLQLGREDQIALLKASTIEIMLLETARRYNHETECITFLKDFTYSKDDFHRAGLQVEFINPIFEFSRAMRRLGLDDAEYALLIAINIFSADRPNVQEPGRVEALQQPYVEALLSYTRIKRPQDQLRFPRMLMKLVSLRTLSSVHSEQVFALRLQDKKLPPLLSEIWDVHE
hcDAF12 ag – H. contortus DAF-12 receptor agonists, confirmation, cell-based, luminescence, HEK293, lit1-tk-luc, triplicate | shares compounds with hcDAF12 agonist | HEK293 hcDAF-12 lit1-tk-luc reporter; % of Δ7-dafachronic acid response | activation, % at 6.8 µM | 61% of 3,400 active | AID 743032, 2013;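 active = mean activation across triplicate tests above the threshold derived from the earlier primary screen, cut at about 5.5% in these data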;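 also: 0% = DMSO only wells and 100% = 3 µM Δ7-dafachronic acid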
hgDAF12 ag – H. glycines DAF-12 receptor agonists, confirmation, cell-based, luminescence, HEK293, GAL4-LBD fusion; shares compounds with hgDAF12 agonist; HEK293 GAL4-hgDAF12 luciferase reporter, agonist mode; percent of butyrate response; activation, % at 6.8 µM; 80% of 3,300 active; AID 743050, 2013;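 active = mean activation over triplicate wells above the hit cutoff derived from the earlier primary screen, cut at about 11% in these data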;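 also: 0% = DMSO low control and 100% = 2 mM sodium butyrate high control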
LXRb DAF12 ctr – LXR agonists, Gal4 luciferase reporter, confirmation, counter-screen for hgDAF-12 agonist project, cell-based, luminescence, HEK293, H. glycines campaign; shares compounds with hgDAF12 agonist; 24 h; activation, % at 6.8 µM; 3,300 tested, under 10 active; AID 743051, 2013;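 active = mean activation of the triplicate above a set limit carried over from the primary screen, none filed active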
Numbers without * were called inactive; nt = no result shown.

SMILES | DAX1 inh-1 | DAX1 inh-2 | hgDAF12 agonist | hcDAF12 agonist | SMARCA2 activ | ssDAF-12 act | SMARCA2 act conf | GAL4-VP16 Luc | hgDAF12 ag | LXRb DAF12 ctr | others
N#C/C(=C\c1ccc(OCc2ccc(C(=O)O)cc2)cc1)C(=O)N1CCOCC1 | 4 | -6 | 19* | 14* | 10* | 1.6* | 2 | 15* | 21* | 1 | LXR ag=1;hcDAF12 ag=7.8*
O=C(NC1CCCCCC1)c1cc2ccccc2oc1=O | 4.0* | 1 | 13* | 7.5* | 8.9* | 0.9* | 6 | 12* | 16* | 1 | LXR ag=1;hcDAF12 ag=3
COP(=O)(c1ccc(N(C)C)cc1)C(O)c1ccccc1 (stereo not given) | -1 | 0 | -2 | -1 | -1 | -1 | nt | nt | nt | nt
CCCCSCCCNC(=O)Nc1ccc(C)c(C)c1 | 0 | 4 | 1 | 1 | -2 | -2 | nt | nt | nt | nt
O=C(c1ccccc1)c1ccc2c(c1)OCCCO2 | 1 | 4.6* | 15* | 6.2* | 11* | 0 | 8.1* | 8.9* | 18* | 1
CC(=O)NC(=S)Nc1ccc(-c2nc3ccc(C)cc3s2)cc1 | 3 | 4 | 15* | 5 | 18* | 0 | 5 | 9.2* | 22* | 1
CC(/C=N/NC(=O)c1ccccn1)=C\c1ccco1 | 2 | nt | 14* | 4 | 8.7* | 1.2* | 12* | 14* | 11* | 1
Cc1nc(C)c(-c2csc(Nc3ccc(O)cc3C)n2)s1 | -1 | 0 | -3 | -3 | 3 | -1 | nt | nt | nt | nt
COc1ccc(C(=O)/C=C/Nc2ccccn2)c(OC)c1 | 3 | nt | 9 | 3 | 2 | 1 | nt | nt | nt | nt
OCCCN=c1cc(-c2ccccc2)oc2ccc(Cl)cc12 | 0 | 1 | 18* | 4 | 12* | 0 | 37* | 6.3* | 11* | 0
COc1ccc(/C(C)=N/Nc2cccc(C(=O)O)c2)cc1OC | 2 | 0 | 7 | 2 | 2 | -1 | nt | nt | nt | nt
Cc1sc(NC(=O)c2ccc(Br)s2)c(C(N)=O)c1C | 3 | 3 | 19* | 8.8* | 9.1* | 1 | 6 | 9.6* | 18* | 1 | LXR ag=1;hcDAF12 ag=12*
O=C(Nc1ccccc1)c1ccc(OC(=O)c2cc3ccccc3o2)cc1 | 0 | 0 | 2 | 1 | -1 | -1 | nt | nt | nt | nt
Clc1cccc(/C=N/Nc2ncnc3ccccc23)c1 | 3 | 4 | 13* | 11* | 10.0* | 1.8* | 14* | 15* | 18* | 1 | LXR ag=1;hcDAF12 ag=7.1*
Cc1occc1C(=O)N/N=C/C(Br)=C/c1ccccc1 | 3 | 0 | 17* | 5 | 14* | 0 | 8.2* | 15* | 14* | 1
Cc1nc(-c2coc3cc(OCC(=O)O)ccc3c2=O)cs1 | 0 | -2 | 3 | -1 | 0 | -1 | nt | nt | nt | nt
CN1/C(=C\C(=O)c2cccnc2)Sc2ccccc21 | 3 | 1 | 18* | 2 | 13* | -1 | 6 | 9.1* | 11* | 1
O=C(NN=Cc1c[nH]c2ccccc12)NN=Cc1c[nH]c2ccccc12 | 0 | -1 | -2 | 2 | 1 | 1 | nt | nt | nt | nt
CCCOc1ccc(C(=O)NC(=S)NCc2cccnc2)cc1 | -2 | 3 | 1 | -3 | -1 | -1 | nt | nt | nt | nt
CC(=O)Nc1cc(-c2ccc(F)cc2)cn2c(-c3ccc(F)c(Cl)c3)cnc12 | 0 | nt | 1 | -2 | -1 | -1 | nt | nt | nt | nt
O=C(Nc1ccc(N2CCCCCC2)cc1)c1ccccc1Cl | 1 | 2 | 17* | 1 | 8.0* | 1 | 5 | 8.0* | 19* | 1
O=C(N/N=C/c1ccc2c(c1)OCO2)c1cccs1 | 4.4* | 3 | 24* | 6.1* | 9.2* | 1.5* | 11* | 7.8* | 19* | 1
COC(=O)C1CN(Cc2cn(Cc3ccc(OC)cc3)nn2)CCS(=O)(=O)N1Cc1ccc(F)cc1 (stereo not given) | -1 | nt | -1 | 0 | -1 | -1 | nt | nt | nt | nt
NC(=O)NC(=O)COC(=O)CNS(=O)(=O)c1ccc(F)c(F)c1F | 0 | -1 | -3 | 0 | 2 | -2 | nt | nt | nt | nt
Cn1c(N)c(C(=O)CCc2ccccc2)c(=O)n(C)c1=O | 4.5* | nt | 21* | 10* | 8.1* | 1 | 17* | 5.8* | 10 | 1 | LXR ag=1;hcDAF12 ag=6.8*

Compound activity as filed in PubChem BioAssay.
